# Many of the other results were omitted from the sample, so hits are more common in it than they were.
# Pf Dd2 growth = qHTS Primary assay for Inhibitors of Plasmodium falciparum Dd2 growth in vitro. P. falciparum Dd2 growth, SYBR Green, 72 h. 120,000 compounds, 4.3% hits. Potency, µM (series often up to 28.9 µM), for inactives: top-dose activity, negative = inhibition, most hits filed as inhibitors. AID 1347417, 2020; active means well fitted inhibition curve with a large enough effect;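 further: plate controls were DMSO vehicle for no effect and reference drug for full effect; nearly all actives have a fitted effect of over 65% in size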
#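 Readout: SYBR Green fluorescence, 485 nm excitation, 535 nm emission, after ~16 h lysis at 37C. Before that, Dd2-infected red cells (2.5% hematocrit) grew 72 h with compound, 29 uM top final concentration.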
# * marks the source's active call; other numbers are inactive results; i = inactive; [ ] = dose if it differs, or a comment. Potency means the concentration at half of the fitted maximal effect.
SMILES,Pf Dd2 growth
COc1cccc(CN2C[C@@H](CO)[C@H](c3nc(C)no3)C2)c1OC,i
CC1(C)C[C@H](NC(=O)c2ccccc2)[C@@]2(CCC(=O)NCCN3CCOCC3)CC[C@](C)(O)C[C@@H]12,i
Cc1cn2nnc(C(=O)NCc3ccncc3)c2c(=O)[nH]1,57%
CCC(C(=O)N1CCN(C(=O)COc2ccccc2)CC1)n1cccn1 (stereo not drawn),-8%
Cc1noc(C)c1CC(=O)NCCc1noc(C2CC2)n1,-6%
COc1ccc(C)cc1-n1c(-c2ccc(Cl)cc2)cc2c1CC(C)(C)CC2=O,1µM*
Fc1cccc(CN2CCC(Cc3nc(-c4ccccc4)n[nH]3)C2)c1 (stereo not drawn),3.5µM*
COc1ccc(S(=O)(=O)N2CCCC(Cc3noc(-c4ccccc4)n3)C2)cc1 (stereo not drawn),4.5µM*
CN(C)c1cc(N2CCCC(NC(=O)c3ccccn3)C2)ncn1 (stereo not drawn),47%[5.79 µM]
CN(C)C[C@@H]1CN(C2CCOCC2)C[C@H]1NC(=O)C1CC=CCC1 (stereo partly drawn),4%
CN(Cc1cccnc1)Cc1nc(C2(O)CCN(C(=O)c3ccc(F)cc3)CC2)cs1,-3%
O=C(CC(c1cccc(O)c1)c1ccccc1Cl)NCc1cccnc1 (stereo not drawn),-4%
Cc1ccc2c(c1)C(c1ccccc1)N(C(=O)c1ccc(S(=O)(=O)N3CCCC3)cc1)CC(=O)N2 (stereo not drawn),-21%
Cn1c(=O)c2ccnn2c2ccc(C(=O)Nc3ccc(N4CCOCC4)cc3)cc21,i
O=C1NC2(CCN(Cc3ccsc3)CC2)Oc2ccccc21,-23%[44.1 µM]
CC[C@H]1CN2CC[C@H]1C[C@@H]2CN(Cc1ccc(SC)cc1)Cc1ccc(SC)cc1,3.5µM*
COC(=O)c1c(NC(C)=O)c2cc(NC3CCN(C(C)=O)CC3)cnc2n1CC1CCCO1 (stereo not drawn),-1%
CCN(CCCNC(=O)CC1=C2CCCCC2NC1=O)c1ccccc1 (stereo not drawn),-27%
Cc1ccc(C)c(N2CCN(C(=O)CCNS(=O)(=O)c3ccc4c(c3)CCN4C(=O)C3CC3)CC2)c1,-1%
CCc1n[nH]c(CC2CCN(C(=O)c3ccccc3)CC2)n1,-6%
Cc1ccc(Cn2c(CN3CCC(C(=O)NCCc4ccccc4)CC3)cc3ccccc32)cc1,7.9µM*
CCOc1ccc(NCc2cccn2-c2nnc(N3CCC(C(=O)NC(C)c4ccccc4)CC3)s2)cc1 (stereo not drawn),i
COC[C@@H]1CN(C(=O)c2cc[nH]c(=O)c2)C[C@H]1c1ccncc1,i
CCN1C(=O)C(O)(c2c(C)[nH]c3ccccc23)c2ccccc21 (stereo not drawn),9%
Cn1cc(C2c3nccn3CCCN2C(=O)c2ncccc2F)cn1 (stereo not drawn),3%
SMILES,Pf Dd2 growth
Cn1nnnc1C1CCCN(C(=O)c2ccc3cc[nH]c3c2)C1 (stereo not drawn),3%
CCOc1ccccc1CN1CCC2(CCN(C(=O)c3ccc(OC)cc3)CC2)Oc2ccccc21,-20%
COc1cccc([S+](=O)([O-])N2CCC(N3Cc4ccccc4C3=O)CC2)c1,-3%
O=C(NCc1nnc2ccc(-c3ccccc3)nn12)c1ccc(Cl)s1,-5%
CC(C)CC(=O)NCCC1CCN(C(=O)Nc2ccc(F)cc2F)CC1,8%
CCCCNC(=O)c1noc(-c2ccc(C#N)cc2)n1,i
Cc1cc(C(=O)NCCCOC(C)C)c2c(C3CCNC3)noc2n1 (stereo not drawn),-4%
CCOc1ccccc1CN1CCN(S(=O)(=O)c2ccccc2)CC1,12%
Cc1nc(-c2ccco2)cc([C@H]2CN3CC[C@H]2C[C@@H]3CNS(=O)(=O)c2cccs2)n1,7.1µM*
CC(C)NC(=O)OC[C@H]1C[C@@H]2CCN1C[C@@H]2c1cc(-c2ccc3ccccc3c2)nn1C,i
O=C(CCc1cccs1)N1CCOC(CCCc2ccccc2)C1 (stereo not drawn),-4%
COc1ccc(CNC(=O)C[C@@H]2c3nc(NC(=O)c4c(F)cccc4F)sc3C[C@@H]3[C@](C)(CO)[C@H](O)CC[C@]32C)cc1,7.9µM*
CCOC(=O)c1sc(NC(=O)C(C)Sc2nc(-c3ccccc3)cc(C(F)(F)F)n2)c(C(=O)OC)c1C (stereo not drawn),0.71µM*
OCC1(CCCc2ccccc2)CCN(Cc2ccc(-n3cccn3)cc2)CC1,4.5µM*
CN(Cc1ncc[nH]1)C(=O)C1CCC(=O)N(CCN2CCOCC2)C1 (stereo not drawn),22%
CC(C)c1noc(-c2ccn3c(CNC(=O)c4ccc(F)c(Cl)c4)nnc3c2)n1,2%
O=[S+]1([O-])NC2(CCN(Cc3ccc(OC(F)(F)F)cc3)C2)CNc2ccccc21 (stereo not drawn),-1%
COc1ccc(Nc2nc(-c3ccccc3F)nc3ccccc23)cc1OC,i
CCC(Sc1nc2cc3c(cc2c(=O)n1CCCC(=O)NCc1ccc(OC)cc1)OCO3)C(=O)NCCCOC (stereo not drawn),i
CC(=O)Nc1cccc(C(=O)N2CCC(n3cc(-c4nc(C)no4)nn3)CC2)c1,-1%
CCn1c(=O)c2c(cc(C)n2C)n(CC(=O)Nc2ccc(OC)c(Cl)c2)c1=O,i
CC(C)(C)OC(=O)N1CCC(c2c(C(=O)N3CCN(c4ncccn4)CC3)cnn2-c2ccc(F)cc2F)CC1,-18%
COc1ccc(NC(=O)c2c(OC)cc(=O)n3c2CCCC3)c(OC)c1,35%
Cc1nc(-c2cccs2)cc([C@H]2CN3CC[C@H]2C[C@@H]3CNC(=O)c2ccc(N(C)C)cc2)n1,7.1µM*
O=C(CCC[C@@H]1[C@H]2CCCN3CCC[C@@H](CN1Cc1cccnc1)[C@@H]23)NCc1cccnc1,11%
SMILES,Pf Dd2 growth
Cc1ccccc1Oc1c(CCC(=O)N2CCSCC2)c(C)nn1-c1ccc(F)cc1,i
Cn1nccc1CN1CCn2c(nnc2-c2ccccc2)C1,1%[44.1 µM]
COc1ccccc1CNC(=O)c1cnn(-c2ccc(F)cc2F)c1C1CCN(C(=O)OC(C)(C)C)CC1,10µM*
COCc1nc(NCc2sc(COC)nc2C)cc(C2CC(N)C2)n1 (stereo not drawn),-16%
COCCOC1CCN(C(=O)c2cccn2C)CC1,24%
CCOC(=O)c1c(NC(=O)CSc2nc(-c3ccccc3)cc(C(F)(F)F)n2)sc(C)c1C,i
Cc1ccc(C)c(C(=O)N2CCC(c3nc4c(nnn4Cc4ccccc4)c(=O)[nH]3)CC2)c1,11µM*
Cc1ccc(OCc2nc(C3CCCCN3)no2)cc1 (stereo not drawn),-15%
COc1ccc(S(=O)(=O)N2CCC(Oc3cccc(C(F)(F)F)c3)CC2)cc1OC,9%
CC1(c2ccccc2)N(Cc2ccccc2C#N)C(=O)OC12CCN(C(=O)Cc1cccc(F)c1)CC2 (stereo not drawn),11µM*
O=C(CC1CCCCC1)N1CCC(n2cc(-c3nc(-c4ccccc4)no3)nn2)CC1,i
CC(C)(C)c1nnc2n1C(C(=O)NCc1ccc(F)cc1)CC2 (stereo not drawn),20%
COc1cccc(-c2nc(SCc3ccc(C)cc3)n3[nH]c(=O)cc3n2)c1,i
COc1ccccc1-c1cc([C@H]2CN3CC[C@H]2C[C@@H]3CNC(=O)CCC(=O)O)nc(C)n1,2%
COc1ccc(CNC[C@H]2C[C@@H]3CCN2C[C@@H]3c2cc(-c3ccc(F)cc3)nn2C)cc1,13µM*
COCCC(=O)N[C@@H]1CN(S(C)(=O)=O)C[C@H]1CN(C)C,49%

# Screens: PubChem, National Center for Advancing Translational Sciences (NCATS)
